# Experimental data taken from PubChem BioAssay AID493026 (Johns Hopkins Ion Channel Center, 2011).
# In all, about 1,000 compounds went through this assay and about 150 (15%) were called active.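 The calls were made as follows: active = activity change at least 3 SD of negative controls below their mean in both duplicate wells; inactive = the rest.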 Many of the other results were omitted from the sample, so actives are more common in it than they were.
# Molecular target: Potassium voltage-gated channel subfamily KQT member 1 (Homo sapiens) (UniProt P51787)
# Assay: human KCNQ1 channel inhibition, counter-screen for KCNQ2 inhibitor project, cell-based, FluxOR thallium flux (AID 493026);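 also: CHO cells stably transfected with KCNQ1 and depolarized by potassium stimulus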;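 as to activity change, negative = inhibition: peak minus minimum fluorescence over baseline after thallium addition; 0% = vehicle negative control and -100% = blank without thallium stimulus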
# Settings: KCNQ1-expressing cells, FluxOR thallium flux fluorescence, at 10 µM; stronger effect = lower value
# Chain of Potassium voltage-gated channel subfamily KQT member 1 (Homo sapiens) (P51787 whole entry, looked up): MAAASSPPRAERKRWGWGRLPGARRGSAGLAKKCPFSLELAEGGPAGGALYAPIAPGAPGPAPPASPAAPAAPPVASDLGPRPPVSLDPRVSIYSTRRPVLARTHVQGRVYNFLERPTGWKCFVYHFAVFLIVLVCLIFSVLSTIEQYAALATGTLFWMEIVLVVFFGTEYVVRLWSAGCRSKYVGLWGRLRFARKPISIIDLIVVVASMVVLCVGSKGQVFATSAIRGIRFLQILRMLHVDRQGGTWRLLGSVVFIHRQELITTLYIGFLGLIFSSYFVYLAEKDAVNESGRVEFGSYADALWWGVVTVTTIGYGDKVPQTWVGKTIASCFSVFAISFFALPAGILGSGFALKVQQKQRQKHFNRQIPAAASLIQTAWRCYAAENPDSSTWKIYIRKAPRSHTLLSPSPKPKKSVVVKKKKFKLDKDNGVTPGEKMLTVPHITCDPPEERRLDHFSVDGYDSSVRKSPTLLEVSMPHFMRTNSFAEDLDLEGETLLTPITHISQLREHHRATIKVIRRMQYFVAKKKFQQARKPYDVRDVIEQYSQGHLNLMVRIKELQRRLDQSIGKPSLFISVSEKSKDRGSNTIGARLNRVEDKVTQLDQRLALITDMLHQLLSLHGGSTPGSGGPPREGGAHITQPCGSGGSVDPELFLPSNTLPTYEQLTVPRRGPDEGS
row,Compound,"activity change, negative = inhibition"
1,COc1ccc(Cl)cc1NC(=O)CN(C)Cc1ccc(OC)c(OC)c1,inactive
2,Cc1ccccc1C(=O)Nc1ccccc1Sc1ccccc1,inactive
3,CC(C(=O)NCC1CCCCC1)N(C)Cc1cccc(Cl)c1 (stereo unspecified),-42.5% (active)
4,CCOC(=O)C(C)Sc1nc2ccccc2c(=O)n1CC1CCCCC1 (stereo unspecified),-33.5% (active)
5,Cc1ccc(N2C(=O)C3C(c4ccccc4)(C2=O)C3(c2ccccc2)c2ccccc2)cc1 (stereo unspecified),inactive
6,CCOC(=O)N1CCC(N(CCOC)C(=O)Nc2ccc(C)c(C)c2)CC1,-30.5% (active)
7,CCc1ccc2ncc(C(=O)c3ccccc3)c(N3CCOCC3)c2c1,inactive
8,Cc1nc2ccccc2c(-c2ccccc2)c1C(=O)c1ccccc1,inactive
9,C=CS(=O)c1sc(Cl)c(N2CCOCC2)c1[N+](=O)[O-] (stereo unspecified),-35% (active)
10,O=C(Nc1ccc(Cl)c(Cl)c1)N1CC=C(c2ccccc2)CC1,inactive
11,CCc1ccccc1NC(=O)/C(=C/c1ccccc1)c1ccccc1,-27% (active)
12,O=C(OCC(=O)N(CCc1ccccc1)Cc1ccccc1)c1ccccc1[N+](=O)[O-],inactive
13,CC(C)N(C(=O)CSc1nc(COc2ccccc2)nc2ccccc12)C(C)C,-44% (active)
14,CCc1ccc(-c2cc(C(=O)NCc3ccco3)c3ccccc3n2)s1,inactive
15,COc1ccc(CN(C)C(C)C(=O)NC2CCCc3ccccc32)cc1 (stereo unspecified),inactive
16,CC(C)[C@H](NC(=O)OCc1ccccc1)C(=O)OCc1ccccc1,inactive

row,Compound,"activity change, negative = inhibition"
1,COC(=O)C1=C(C)N(C(C)c2ccccc2)C(=O)/C1=C\c1ccco1 (stereo unspecified),inactive
2,C=CCn1c(SCC(=O)/C(C#N)=C(\C)N)nc2sc(C)c(C)c2c1=O,inactive
3,Fc1ccc2[nH]c3c(N4CCSCC4)ncnc3c2c1,inactive
4,Cc1ccc(C2=Nc3c(ccc4ccccc34)C(c3ccncc3)=NN2)cc1,inactive
5,CSCc1cc(N(C)C)nc(SCc2ccc(Cl)cc2Cl)n1,inactive
6,CCc1ccc(-c2nn(-c3ccccc3)cc2CSC(=N)N)cc1,-39.5% (active)
7,Cc1ccccc1N1CCN(CC(=O)NCc2ccc(Cl)cc2)CC1,inactive
8,CN(Cc1ccccc1F)C(=O)C(Cc1ccccc1)NC(=O)c1ccccc1 (stereo unspecified),inactive
9,O=C(Nc1ccccc1Cl)/C(Cl)=C(\Cl)S(=O)c1ccccc1 (stereo unspecified),inactive
10,CC(C)C(NC(=O)OCc1ccccc1)C(=O)OCC(=O)N1C(C)CCCC1C (stereo unspecified),inactive
11,COc1cccc(COc2ccc(N(C)S(=O)(=O)c3ccccc3)cc2)c1,inactive
12,CC(NC(=S)NNS(=O)(=O)c1ccc(C(C)(C)C)cc1)c1ccccc1 (stereo unspecified),inactive
13,Cc1ccc(C(=O)c2c(NC(=O)c3ccccc3)sc(C)c2C)cc1,inactive
14,Cc1ccc(C(C)C)cc1OCC(=O)Nc1ccccc1N1CCCC1,inactive
15,Cc1cccc(C(=O)OC(C)C(=O)NC2CCCc3ccccc32)c1O (stereo unspecified),inactive
